This is part of a sample that, as a whole, favours compounds with a hit. Of some 83,000 tested, about 20% had one in any assay.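 Percent growth is the endpoint: 0 to 100 indicates growth inhibition (40 means 60% inhibition), 0 means no net growth, and negative values indicate cell death.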 A number with no mark means an inactive call. Calls of active or inactive are those of the source. Rule for the calls: active = growth percent below 10; inactive = the rest.

For this assay, the system named is HL-60(TB) leukemia. The experiment in a line: NCI-60 one-dose screen, 48 h (100 = growth as untreated, 0 = no growth, -100 = all killed). The settings on record: 10 µM unless noted.
Regarding `Nc1ccc(S(=O)(=O)Nc2ccsc2-c2nc(-c3ccccc3)no2)cc1`, the growth was 35.1%.

For `CC(C)(C)OC(=O)CN1CCc2c(sc3ncnc(N/N=C/c4ccccc4Br)c23)C1`, the growth is 92.1%.

For `COc1ccc(OC)c(C(=O)c2oc3ccc(Br)cc3c2N)c1`, the growth was -10.2% (active).

As to `c1cncc(-c2csc(-c3c[nH]c4ccccc34)n2)c1`, the growth was 91.9%.

Consider `Cc1ccc(S(=O)(=O)OC[C@]23CCC(C)(C)C[C@H]2C2=CC[C@@H]4[C@@]5(C)CCCNC(C)(C)[C@@H]5CC[C@@]4(C)[C@]2(C)CC3)cc1`, for which the growth was 24.5%.

Consider `CC(C)COc1nc2c(c(=O)n(C)c(=O)n2C)n1C`, for which the growth is 97%.

As for `NC(=O)c1ccc2nc3c(n2c1)C(=O)C(=O)c1ccccc1-3`, the growth was -42.2% (active).

As to `O=C(NCc1ccco1)C1CCN(S(=O)(=O)c2ccc(Cl)cc2)CC1`, the growth was 19.1%.

On to `FC(F)(F)Oc1ccc2nc3nc4ccc[nH]c4cc3c2c1`, for which the growth is 73.4%.

`CC(=O)Nc1ccc(CC#N)cc1Br`: the growth was 123%.

Turning to `Nc1nc(Cn2c(-c3nonc3N)nc3ccccc32)nc(N2CCCCC2)n1`, the growth was 82.2%.

As for `CC(=O)Nc1cccc(C2=CC(c3ccc(C)cc3)n3ncnc3N2)c1` (stereo not given), the growth was 89.9%.

For `Cn1/c(=N\N=C\c2ccccc2OCCO)sc2ccccc21`, the growth was 92.5%.

With `N[C@H](C(=O)O)[C@@H]1CC(Cl)=NO1`, the growth is 34.9% [20 µM].

Consider `COc1cc(/C=N/NC(=O)c2ccc(-n3cc(-c4ccccc4)nn3)cc2)cc(OC)c1OC`, for which the growth is 101%.

In the case of `CC1CCCN(CCCCOc2ccc(-c3ccc(C#N)cc3)cc2)C1` (stereo not given), the growth was 92.6%.

Take `Cc1csc2ccc(Cl)cc12`: the growth was 110%.

For `O=C(Oc1cccc2cccnc12)c1ccccc1`, the growth is 93.7%.

`CNC(=O)c1cc(Oc2cccc3nc(NC(=O)Nc4cc(C(F)(F)F)ccc4Cl)ccc23)ccn1`: the growth was 103%.

Regarding `O=C1c2ccccc2NC(n2sc3ccccc3c2=O)N1c1ccccc1` (stereo not given), the growth is 87.9%.

For the molecule `Cc1ccc2oc(=O)cc(C3c4ccc([nH]4)C(c4cc(=O)oc5ccc(C)cc45)c4ccc([nH]4)C(c4cc(=O)oc5ccc(C)cc45)c4ccc([nH]4)C(c4cc(=O)oc5ccc(C)cc45)c4ccc3[nH]4)c2c1` (stereo not given), the growth was -24% (active).

On to `COc1ccc2c(c1)nc(N)c1c3cc(C)c(C)cc3cn21`, for which the growth was 79.6%.

With `Cc1csc(-c2ccc3c(c2)COC3(CCCN(C)C)c2ccc(F)cc2)c1` (stereo not given), the growth was -47.9% (active).

As for `COc1ccc(Br)c2ccccc12`, the growth is 88.4%.

Regarding `Cc1ccc(C2CC(c3cccc(Nc4ccncc4)c3)=NN2c2ccc(Cl)cc2)cc1` (stereo not given), the growth is -55.6% (active).

For `CCCN1CCN(c2ccc3nc(-c4ccc5nc(-c6ccc(OCC)c(OCC)c6)[nH]c5c4)[nH]c3c2)CC1`, the growth is -23.1% (active).

On to `O=C1C=CC(O)=CC1=P(c1ccccc1)(c1ccccc1)c1ccccc1`, for which the growth is 97.8%.

With `CCOC(=O)/C(=C/c1ccccc1)C(=O)c1ccccc1`, the growth was 34.5%.

As for `CCN(CC)c1ccc(C(=C2C=CC(=[N+](CC)Cc3cccc(S(=O)(=O)O)c3)C=C2)c2ccc(N(CC)Cc3cccc(S(=O)(=O)O)c3)cc2)cc1`, the growth was -22.2% (active).

For the molecule `Nc1n[nH]c2cccc(C#Cc3cccc(C(=O)Nc4cc(CN5CCOCC5)cc(C(F)(F)F)c4)c3)c12`, the growth is 16.6%.

Consider `CCn1c(SCC(=O)Nc2cc(C(F)(F)F)ccc2Cl)nc2ccccc2c1=O`, for which the growth is 19.3%.

As for `CCCCC(CC)CN=C(N)NC(N)=NCCCCCCN=C(N)NC(N)=NCC(CC)CCCC` (stereo not given), the growth is -76.8% (active).

As for `CCN1C(=O)N(CC)C2C1NN=c1s/c(=C3\C(=O)N(CC(C)C)c4ccccc43)c(=O)n12` (stereo not given), the growth is -43.8% (active).

`COc1ccccc1/C=C/C1=C(C)CCC(c2ccccc2OC)C1C` (stereo not given): the growth is -41.1% (active).

With `NC(=NCCCOc1ccc(F)cc1)Nc1ccc(Cl)cc1`, the growth was 72%.

In the case of `O=C(c1cccs1)c1ccccc1Cc1ccccc1`, the growth is 98.8%.

`C=C1CC2(OC1=O)C(=O)N(CCCN1C(=O)C3(CC(=C)C(=O)O3)c3ccccc31)c1ccccc12` (stereo not given): the growth is -26.5% (active).

In the case of `NNc1ccccc1C(=O)O`, the growth is 49.1%.

For `CCC1(C)OC(=O)NC1=O` (stereo not given), the growth is 112%.

Take `CCCCn1c(=O)c(-c2cc(-c3ccc(Cl)cc3)nc(-c3ccc(Cl)cc3)c2)cc2cc(C)ccc21`: the growth is 100%.

The values are drawn from PubChem BioAssay (NCI).
